Data: PubChem BioAssay (NCATS)
Records with an inconclusive call do not appear. A call without a number means that no potency is given here. Active and inactive are the calls of the source. Calls follow the shape of the dose curve; as a rule, active = well fitted curve in the direction sought with a large enough effect; inconclusive = small, poorly fitted or top-dose-only effect, or another doubt; inactive = no such curve, though single readings can be large; an effect the other way counts as inactive or inconclusive.

Target: Rap guanine nucleotide exchange factor 4 (Homo sapiens) (UniProt Q8WZA2)
Test: Confirmatory qHTS for agonist of cAMP-regulated guanine nucleotide exchange factor 4 (EPAC2) (AID 1645884);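 also: nucleotide exchange releases bodipy-GDP from Rap1 and this lowers its fluorescence; nearly all actives have a fitted effect of over 65% in size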
Details: EPAC2 GEF activity, Rap1B-BODIPY-GDP fluorescence; series mostly up to 154 µM

Rap guanine nucleotide exchange factor 4 (Homo sapiens), sequence (Q8WZA2 whole entry, looked up): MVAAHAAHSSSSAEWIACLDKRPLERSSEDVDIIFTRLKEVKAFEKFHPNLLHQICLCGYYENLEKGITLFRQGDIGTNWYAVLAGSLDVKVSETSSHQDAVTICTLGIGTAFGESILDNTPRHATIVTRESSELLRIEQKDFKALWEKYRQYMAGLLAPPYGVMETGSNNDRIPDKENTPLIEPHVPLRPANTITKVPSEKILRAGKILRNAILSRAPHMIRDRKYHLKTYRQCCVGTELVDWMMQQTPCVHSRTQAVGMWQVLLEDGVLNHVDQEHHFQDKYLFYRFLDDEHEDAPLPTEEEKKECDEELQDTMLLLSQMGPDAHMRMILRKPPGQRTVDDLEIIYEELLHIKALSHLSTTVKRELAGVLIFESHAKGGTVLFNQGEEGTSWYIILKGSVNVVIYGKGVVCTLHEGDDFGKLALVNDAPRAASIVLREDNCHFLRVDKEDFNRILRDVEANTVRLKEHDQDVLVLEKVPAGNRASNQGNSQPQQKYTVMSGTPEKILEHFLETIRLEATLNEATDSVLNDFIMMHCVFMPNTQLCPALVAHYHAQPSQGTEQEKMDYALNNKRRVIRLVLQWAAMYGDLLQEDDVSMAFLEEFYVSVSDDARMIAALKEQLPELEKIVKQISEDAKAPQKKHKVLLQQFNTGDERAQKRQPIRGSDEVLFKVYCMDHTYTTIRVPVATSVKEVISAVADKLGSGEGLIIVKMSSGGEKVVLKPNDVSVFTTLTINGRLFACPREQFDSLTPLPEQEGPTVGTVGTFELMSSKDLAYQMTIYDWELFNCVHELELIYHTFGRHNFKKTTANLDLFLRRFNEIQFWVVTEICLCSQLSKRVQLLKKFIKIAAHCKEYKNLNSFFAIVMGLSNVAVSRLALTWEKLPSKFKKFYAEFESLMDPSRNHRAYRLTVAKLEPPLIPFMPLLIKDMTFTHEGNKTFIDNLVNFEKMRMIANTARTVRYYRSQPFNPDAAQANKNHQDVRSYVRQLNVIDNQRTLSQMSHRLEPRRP

SMILES	activation	Potency
CC1Cc2nc(SCC(=O)NCc3ccccc3)n(Cc3ccccc3)c(=O)c2S1 (centres undefined)	2.68% [at 17.1 µM, percent relative to cAMP agonist control] (inactive)	–
CCOC(=O)CN1C(=O)c2ccccc2Sc2ncccc21	0% [at 17.1 µM, percent relative to cAMP agonist control] (inactive)	–
O=C1S/C(=C\c2ccc(O)c([N+](=O)[O-])c2)C(=O)N1c1ccccc1Cl	–	inactive

Target: Rap guanine nucleotide exchange factor 4 (Homo sapiens) (UniProt Q8WZA2)
Test: Confirmatory qHTS for antagonist of cAMP-regulated guanine nucleotide exchange factor 4 (EPAC2) (AID 1645885); also: nearly all actives have a fitted effect of over 25% in size; also: potency is read from the fitted curve at half-maximal effect
Details: EPAC2 Rap1B-BODIPY-GDP exchange fluorescence, biochemical; series mostly up to 12.7 µM

SMILES	Potency	outcome
Cc1nn(CCc2nn[nH]n2)c2nc(-c3ccc(C4CCCCC4)cc3)cc(C(F)(F)F)c12	inactive	–
O=C(NS(=O)(=O)c1ccc2ccc(S(=O)(=O)NCCSc3ccccc3)cc2c1)c1cccc2ccccc12	67.5 µM (active)	–
CCOC(=O)C1CCCN(C(=O)C(C)(C)Oc2ccc(Cl)cc2)C1 (centres undefined)	inactive	–
O=C(CNC(=O)c1sc2ccccc2c1Cl)Nc1ccccc1F	inactive	–
CCOc1c(OC)cccc1C1CC(=O)Nc2cc3c(cc21)OCCO3 (centres undefined)	inactive	–
Cc1ccc(S(=O)(=O)/N=C2\C=C(Nc3cccc(C(=O)O)c3)C(=O)c3ccccc32)c(C)c1	inactive	–
CS/C(N)=N/N=C/c1c(O)ccc2ccccc12	inactive	–
CC(=O)c1c(C(C)=O)c(C)n(-c2nc(-c3ccccc3)c(C)s2)c1C	inactive	–
CC(C)CNC(=O)c1c(-c2ccccc2)c(-c2ccccc2)nn(C)c1=O	–	inactive [at 12.7 µM]
O=C1CSC2(C(=O)N(Cc3cccc(C(F)(F)F)c3)c3ccccc32)N1c1ccc(F)c(F)c1 (centres undefined)	inactive	–
O=[N+]([O-])c1ccc(Cc2ccccn2)c([N+](=O)[O-])c1	–	inactive; activator; fitted 0.12 uM [at 12.7 µM]
